Compounds with a hit are over-represented: about 7.4% of the library has one in this group of screens.
FLuc counter – counter-screen for miR-21 project: firefly luciferase inhibitors or activators. Potency, µM (highest dose often 57.5 µM), actives largely listed as inhibitors. P08659. hit rate 6.9% among 360,000. purified FLuc, Km substrates, luminescence inhibition; further: nearly all actives have a fitted effect of over 55% in size
Target sequence (P08659 whole entry, looked up): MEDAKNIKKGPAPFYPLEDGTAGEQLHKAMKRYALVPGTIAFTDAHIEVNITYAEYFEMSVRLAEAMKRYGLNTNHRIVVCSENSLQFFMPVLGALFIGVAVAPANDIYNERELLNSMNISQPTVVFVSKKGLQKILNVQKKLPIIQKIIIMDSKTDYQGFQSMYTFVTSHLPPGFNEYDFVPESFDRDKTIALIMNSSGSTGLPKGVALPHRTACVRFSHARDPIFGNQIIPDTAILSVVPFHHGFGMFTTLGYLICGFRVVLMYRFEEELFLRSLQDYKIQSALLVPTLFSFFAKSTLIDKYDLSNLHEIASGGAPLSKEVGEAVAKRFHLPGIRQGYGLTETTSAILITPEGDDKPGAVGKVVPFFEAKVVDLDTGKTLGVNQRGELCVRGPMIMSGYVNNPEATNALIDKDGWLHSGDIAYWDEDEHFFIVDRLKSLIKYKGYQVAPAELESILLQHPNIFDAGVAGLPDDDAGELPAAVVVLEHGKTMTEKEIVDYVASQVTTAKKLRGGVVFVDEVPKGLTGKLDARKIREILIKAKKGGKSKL
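Purified P. pyralis luciferase, 10 nM final, with Km-level 10 uM D-luciferin and 10 uM ATP in 50 mM Tris acetate pH 7.5, 10 mM Mg acetate, 0.01% Tween-20, 0.05% BSA; 6-point qHTS titration about 60 µM downward; luminescence read.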
ELG1 genotoxic – induces genotoxicity in HEK293T cells with luciferase-tagged ELG1; HEK293T ELG1-luciferase reporter, luminescence, 16 h; hit rate 1.3% among 330,000; Potency, µM (doses to about 46 µM), actives largely listed as activators; further: nearly all actives have a fitted effect of over 60% in size
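Step 1: seed 2,000 HEK293T ELG1-luciferase cells per well. Step 2: add compound or DMSO, incubate 16 hr at 37 °C. Step 3: ONE-Glo, 30 min at room temperature, read luminescence.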
SMN2 splice up – increases expression of the SMN2 splice variant | AID 1458 | Potency, µM (series often up to 46.1 µM), most hits filed as activators | HEK293 SMN2-luciferase splicing reporter, luminescence, 30-36 h | hit rate 2.8% among 210,000; further: nearly all actives have a fitted effect of over 55% in size
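qHTS luciferase splicing reporter: luminescence rises when SMN2 exon 7 is included in transfected HEK293 cells. Compound exposure lasted 30-36 h at 37C, with 4.5 mM final sodium butyrate as control, followed by a ONE-Glo read.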
Rab9 prom act – activates the Rab9 promoter; Huh7 Rab9 promoter-luciferase reporter, luminescence, 24 h; Potency, µM (highest dose often 9.22 µM), most hits filed as activators; hit rate 2.8% among 320,000; further: nearly all actives have a fitted effect of over 60% in size
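Luminescence from Amplite-detected luciferase (10 minutes, ambient) reports Rab9 promoter activation. Before that, stable Rab9-luciferase Huh7 cells (1500/well, reduced-serum OP-MEM I plus 10% FBS) were exposed to compound for 24 hours at 37C.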
NPC1 promoter act – activates the NPC1 promoter; Huh7 NPC1 promoter luciferase reporter, 24 h; Potency, µM (titrated, usually from 9.22 µM), usual class: activators; hit rate 2.4% among 320,000; AID 485313; further: nearly all actives have a fitted effect of over 60% in size
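Luminescence read-out of NPC1 promoter-driven luciferase in stably transfected Huh7 cells; compounds delivered in DMSO and left 24 h at 37C, 5% CO2, qHTS titration format.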
Large screens that a line does not name were inactive. The call rests on the fitted dose curve; in most records, active means well fitted curve in the direction sought with a large enough effect; inconclusive means small, poorly fitted or top-dose-only effect, or another doubt; inactive means no such curve, though single readings can be large; an effect the other way counts as inactive or inconclusive.

CCOCCCNC(=O)c1ccc2c(c1)OCO2	FLuc counter inconclusive, SMN2 splice up 14µM, Rab9 prom act inconclusive
O=C(Oc1ccc(C(=S)N2CCCCC2)cc1)c1ccccc1F	FLuc counter inconclusive
O=C(CN1CCCN(S(=O)(=O)c2ccc(Br)cc2)CC1)Nc1cccc(C(F)(F)F)c1	none (no result: ELG1 genotoxic, Rab9 prom act, NPC1 promoter act)
Cc1c(C(=O)Nc2ccc(C(C)C)cc2)sc2nc3n(c(=O)c12)CCC3	none (no result: ELG1 genotoxic, SMN2 splice up, Rab9 prom act, NPC1 promoter act)
O=C(/C=C/c1ccccc1)Nc1cccnc1Oc1ccccc1F	FLuc counter 4.8µM, Rab9 prom act inconclusive, NPC1 promoter act inconclusive (no result: SMN2 splice up)
Cc1ccc(C(=O)CN2C(=O)c3ccccc3S2(=O)=O)cc1	FLuc counter inconclusive (no result: SMN2 splice up)
COc1cccc(-c2cc(C(=O)Nn3cnnc3)c3ccccc3n2)c1	FLuc counter 0.95µM
O=C(Nc1nnc2n1CCS2)c1ccccc1C(F)(F)F	none (no result: ELG1 genotoxic, SMN2 splice up, Rab9 prom act, NPC1 promoter act)
CN(C)c1ccc(C(=O)Nc2cccc(S(=O)(=O)N3CCCC3)c2)cc1	FLuc counter 1.7µM, Rab9 prom act inconclusive (no result: SMN2 splice up)
O=C(Nc1ccc(O)cc1C(=O)O)c1cccc(Br)c1	FLuc counter 21µM
Cc1c(NC(=O)c2ccc(-c3ccccc3)cc2)cccc1C(=O)O	FLuc counter 0.6µM, ELG1 genotoxic 0.29µM, Rab9 prom act inconclusive, NPC1 promoter act inconclusive (no result: SMN2 splice up)
COCCCn1c(SCC(=O)Nc2ccc(F)cc2)nc2c(sc3ccccc32)c1=O	none (no result: ELG1 genotoxic, SMN2 splice up, Rab9 prom act, NPC1 promoter act)
Cc1ccc(OCC(=O)Nc2cccc(S(=O)(=O)NC3=NCCCCC3)c2)cc1C	FLuc counter 15µM (no result: SMN2 splice up)
O=C(CNc1ccc(F)cc1)N/N=C1\CCCc2ccccc21	none
COc1ccc(-n2nc3cc(C)c(N)cc3n2)cc1Cl	FLuc counter 1.07µM, ELG1 genotoxic inconclusive, Rab9 prom act 2.82µM, NPC1 promoter act 2.24µM (no result: SMN2 splice up)
Cc1cc(C)cc(OCC(=O)Nc2ccc(-c3nc4ccccc4o3)cc2)c1	SMN2 splice up 6.31µM (no result: ELG1 genotoxic, Rab9 prom act, NPC1 promoter act)
COc1ccc(C(CC(=O)Nc2nccs2)n2cccc2)cc1 (stereo not drawn)	FLuc counter 6µM, SMN2 splice up 10µM, Rab9 prom act 3.2µM, NPC1 promoter act 2.8µM
Cc1c(NC(=O)c2ccc(C(C)(C)C)cc2)cccc1[N+](=O)[O-]	FLuc counter 13.5µM, SMN2 splice up 15.8µM, Rab9 prom act inconclusive, NPC1 promoter act inconclusive
Cc1cc2nc(-c3ccc(OCc4ccccc4C)cc3)cc(C(F)(F)F)n2n1	none (no result: ELG1 genotoxic, Rab9 prom act, NPC1 promoter act)
Cc1ccc(C(=O)c2c(N)c(-c3nc(-c4ccc5c(c4)OCO5)cs3)c3ccccn23)cc1C	none (no result: ELG1 genotoxic, Rab9 prom act, NPC1 promoter act)
CCOC(=O)c1cnc(N2CCN(c3cccc(C)c3C)CC2)c2ccccc12	none (no result: ELG1 genotoxic, SMN2 splice up, Rab9 prom act, NPC1 promoter act)
O=C(CCc1nc2ccccc2[nH]1)Nc1ccc2c(c1)OCCO2	none
CCN(C(=O)Cn1c(=O)n(CC2CCC(C(=O)NC)CC2)c(=O)c2sccc21)c1ccccc1 (stereo not drawn)	none (no result: ELG1 genotoxic, SMN2 splice up, Rab9 prom act, NPC1 promoter act)
Cc1ccc2c(c1)CCCN2C(=O)c1ccc2c(c1)OCO2	none
Cn1nnc(-c2ccc(OCc3ccccc3F)cc2)n1	FLuc counter 1.9µM, ELG1 genotoxic 9.2µM, SMN2 splice up 8.9µM, Rab9 prom act 1µM, NPC1 promoter act 0.63µM
COc1cc(/C=C2/C(=O)NN(c3ccc(Cl)c(Cl)c3)C2=O)cc([N+](=O)[O-])c1O	FLuc counter inconclusive (no result: SMN2 splice up)
CS(=O)(=O)c1ccc2nc(NC(=O)c3cc([N+](=O)[O-])cc([N+](=O)[O-])c3)sc2c1	FLuc counter inconclusive (no result: SMN2 splice up)
COc1ccc(-c2nc3nc(C)cc(Nc4cccc(C(F)(F)F)c4)n3n2)cc1	none (no result: ELG1 genotoxic)
C=C(C(C)=O)C(O)c1cccc(Br)c1 (stereo not drawn)	none (no result: FLuc counter, ELG1 genotoxic, Rab9 prom act, NPC1 promoter act)
CCc1cccc(NC(=O)Cn2c(=O)n(-c3ccccc3C)c(=O)c3c2c2cc(C)ccc2n3C)c1	none (no result: ELG1 genotoxic, SMN2 splice up, Rab9 prom act, NPC1 promoter act)
CCOc1ccc(CN2C(=O)c3ccccc3Sc3ccc(C(=O)NCc4ccco4)cc32)cc1	none (no result: ELG1 genotoxic, Rab9 prom act, NPC1 promoter act)
CC(C)Oc1ccc(/C=C/C(=O)NCC2COc3ccccc3O2)cc1 (stereo not drawn)	FLuc counter 15µM (no result: SMN2 splice up)
CCC1CCc2c(sc(NC(=O)c3ccco3)c2C(N)=O)C1 (stereo not drawn)	FLuc counter 1.35µM, ELG1 genotoxic inconclusive, SMN2 splice up 17.8µM, Rab9 prom act 2.82µM, NPC1 promoter act inconclusive
